DRD3 antagonist: blocks the human D3 dopamine receptor; P35462; D3R cells, DiscoveRx beta-arrestin luminescence, antagonist mode; active compounds read low; max response, negative = inhibition, %; 2.5% of 360,000 active; in the data active = max response below about -50%; inconclusive = no clear call, values can overlap the other calls; also: % is scaled to controls: 0 for no effect and ±100 for the full control effect
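Cells plated overnight at 1500 cells/well, then exposed to library compounds with dopamine controls for 90 minutes at 37 degrees C. DiscoveRx reagent added for 30–60 minutes at room temperature; luminescence read, quantitative HTS format.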
B2AR arrestin: beta2AR (human) beta-arrestin recruitment activity | beta-arrestin recruitment to beta2AR, cell-based reporter | Potency, µM (doses to about 46.1 µM), for inactives: at the top dose activation, hits mostly activators | 0.02% of 330,000 active | AID 492947;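 also: potency is read from the fitted curve at half-maximal effect; 0% = DMSO controls and full agonism = EC100 isoproterenol or metaproterenol; nearly all actives have a fitted effect of over 65% in size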
PTHR1 ag: agonists of human PTHR1 parathyroid hormone receptor | 0.075% of 410,000 active | Potency, µM (doses to about 115 µM), for inactives: at the top dose activation, usual class: activators | HEK293 GP2 PTHR1 cells, GloSensor cAMP luminescence, 1 h | Q03431; also: potency is read from the fitted curve at half-maximal effect; nearly all actives have a fitted effect of over 55% in size
Target sequence (Q03431 whole entry, looked up): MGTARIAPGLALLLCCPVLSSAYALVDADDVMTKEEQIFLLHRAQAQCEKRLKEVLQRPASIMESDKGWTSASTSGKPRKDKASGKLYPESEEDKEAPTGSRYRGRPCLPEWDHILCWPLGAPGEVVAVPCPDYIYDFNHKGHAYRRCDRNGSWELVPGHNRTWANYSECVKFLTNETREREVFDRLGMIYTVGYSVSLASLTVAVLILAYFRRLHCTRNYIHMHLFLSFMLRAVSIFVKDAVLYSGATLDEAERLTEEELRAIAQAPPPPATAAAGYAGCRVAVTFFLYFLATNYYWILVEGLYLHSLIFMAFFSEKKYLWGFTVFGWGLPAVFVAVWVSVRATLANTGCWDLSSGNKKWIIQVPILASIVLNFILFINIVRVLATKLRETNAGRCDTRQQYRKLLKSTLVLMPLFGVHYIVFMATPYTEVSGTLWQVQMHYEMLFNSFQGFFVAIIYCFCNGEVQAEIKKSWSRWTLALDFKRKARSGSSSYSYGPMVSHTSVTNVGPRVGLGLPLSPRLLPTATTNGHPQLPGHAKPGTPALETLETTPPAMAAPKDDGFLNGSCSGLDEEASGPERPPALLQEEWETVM
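HEK-293-derived GP2 cells expressing PTHR1 and a GloSensor cAMP reporter, 3,000/well, plated overnight, given luciferin plus IBMX (each 0.5 mM as added) for 1 h at 37 °C, then compound for 1 h at 37 °C. Luminescence was read after 15 min at room temperature.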
RGS4 inhibitor: blocks human RGS4-accelerated GTP hydrolysis. Potency, µM (titrated, usually from 114 µM), for the others: at the top dose activity change, negative = inhibition, usual class: inhibitors. AID 504845. P49798. 0.039% of 390,000 active. Transcreener GDP fluorescence polarization, RGS4-accelerated GTP hydrolysis; also: potency is read from the fitted curve at half-maximal effect; % is scaled to controls: 0 for no effect and ±100 for the full control effect; nearly all actives have a fitted effect of over 75% in size
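MLSMR compounds (23 nl, pin-transferred) preincubated 10 min at room temperature with a 500nM (2x) first reagent, then RGS4 at 900nM (2x) plus Transcreener GDP mix added; fluorescence polarization (620/688 nm) read before and after 90 min at 30 °C.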
BRCA1 expr up: activators of BRCA1 expression | MCF7-BRCA1-FFLuc reporter, luminescence, 48 h; response scale: scaled: vehicle 0%, 10 µM genistein 100% | 1.1% of 380,000 active | AID 624202 | Potency, µM (top dose mostly 46.1 µM), for inactives: at the top dose activation, usual class: activators; also: potency is read from the fitted curve at half-maximal effect; nearly all actives have a fitted effect of over 80% in size
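Using MCF7 cells harboring a BRCA1 firefly luciferase reporter, plated 2 h before compound pinning, the screen measured luminescence after 48 h incubation. Responses were normalized to DMSO and 10 microM genistein, then fitted for concentration-effect.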
D3 ag: agonists of human D3 dopamine receptor; P35462; 0.58% of 410,000 active; D3R DiscoveRx beta-arrestin cells, luminescence, 90 min; max activation, %; in the data active = max activation above about 30%; also: 0% is about no effect
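Cells at 1500/well, incubated overnight, then treated with pinned compounds (dopamine as control) for 90 min at 37 degrees C. DiscoveRx reagent added for 30 - 60 minutes at room temperature; luminescence read.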
The depositor's hits bear a star; i = inactive; ? = inconclusive; / = not tested or not shown; [ ] = another dose, or the depositor's remark. The list is not random: actives were taken first. Their share in the collection is about 3.7%. Unless noted, calls follow the shape of the dose curve; as a rule, active = well fitted curve in the direction sought with a large enough effect; inconclusive = small, poorly fitted or top-dose-only effect, or another doubt; inactive = no such curve, though single readings can be large; an effect the other way counts as inactive or inconclusive.

SMILES	DRD3 antagonist	B2AR arrestin	PTHR1 ag	RGS4 inhibitor	BRCA1 expr up	D3 ag
COc1cc(C(=O)OCC(=O)N2CCCC2)cc2c1OCCO2	13	-1%	-15%	0%	10%	2
Cc1ccc(CN2CCN(/N=C/c3cc(Br)ccc3O)CC2)cc1	-87*	0%	-14%	-32%	-9%	-37
O=C(N/N=C/c1ccc(Cl)c([N+](=O)[O-])c1)c1cc(-c2ccc3c4c(cccc24)CC3)n[nH]1	-58*	0%	-16%	?	-97%	-15
O=C(NCCc1ccccc1)c1ccc(Br)o1	-15	0%	-42%	6%	7.1µM*	-10
CN1CCN(C(c2ccccc2)c2ccccc2)CC1	-80*	0%	-40%	5%	15%	0
Cc1cc(C)n(-c2nc3ccccc3nc2Nc2ccc(Cl)c(Cl)c2)n1	/	/	?	4%	/	-8
COc1cc(NC(=O)CSc2nc3ccccc3cc2Cc2ccccc2)cc(OC)c1	5	-1%	-4%[57.5 µM]	-2%	-44%	-10
COc1ccc(N2CSC3=C(C#N)C(c4cc(OC)c(OC)cc4OC)CC(=O)N3C2)c(OC)c1 (stereo not given)	?	0%	i	?	-25%	-3
O=C(O)c1cc(-c2ccc(/C=N/Nc3ccc([N+](=O)[O-])cn3)o2)ccc1Cl	-75*	0%	i	?	0%	-20
Cc1ccc(-c2cc(C(F)(F)F)n3nc(C(=O)N4CCN5CCCC5C4)cc3n2)cc1 (stereo not given)	0	-1%	-9%	21%	-4%	-2
O=C(C[n+]1cc(-c2ccc(Br)cc2)n2c1CCCCC2)c1ccccc1	-24	-1%	-4%	-1%	-20%	-13
Fc1ccc(COc2ccccc2CNCc2ccncc2)cc1	-1	0%	-36%	-8%	-37%	-7
O=[N+]([O-])c1ccc(/C=C/c2cc(Cl)nc3ccccc23)cc1	/	/	/	/	-32%	/
Cc1ccn2c(Cc3ccccc3)c(-c3ccc(Br)cc3)nc2c1	?	/	-53%	/	?	-12
COc1ccccc1CCNC(=O)C(=O)NCC1OCCN1S(=O)(=O)c1cc(F)ccc1F (stereo not given)	4	-1%	-8%	11%	-31%	4
O=C(Nc1ccc(Cl)cc1)OCc1ccccn1	12	0%	-11%[57.5 µM]	13%[56.9 µM]	3.5µM*	-3
CCC(NC(C)C)C(O)c1ccc(O)c2[nH]c(=O)ccc12 (stereo not given)	-7	0.18µM*	?	-18%	4%	35*
Fc1ccccc1COc1ccc(-c2nnn(Cc3ccccc3F)n2)cc1	-25	0%	-11%	-9%	21%	0
COc1ccc(C(=O)NCCn2cc(SCc3c(F)cccc3Cl)c3ccccc32)cc1	/	/	-59%	-12%	-59%	-11
COc1cc(NC(=O)CN2CCN(c3ccccc3F)CC2)c(C)cc1[N+](=O)[O-]	1	0%	i	11%[11.4 µM]	4%	0
OCC1(Cc2ccc(F)cc2)CCCN(Cc2ccc(F)cc2Cl)C1 (stereo not given)	-61*	0%	?	-6%	-32%	-11
Cc1ccc(C(=O)NCCc2nnc3ccc(NCc4ccc5c(c4)OCO5)nn23)cc1	-19	0%	i	-8%	-8%	-7
Cc1cccc(NC(=O)c2oc3ccc(S(=O)(=O)N4CCOCC4)cc3c2C)c1C	51	0%	-12%[57.5 µM]	15%	-62%	41*
CC(C)c1ccc(NC(=O)c2cc(S(=O)(=O)NC3CCCCC3)ccc2F)cc1	/	/	-16%	-9%	/	2
Cc1ccc(Cn2ccc(=O)c(OCc3ccccc3)c2C)cc1	13	0%	i	-7%	11µM*	-2
SMILES	DRD3 antagonist	B2AR arrestin	PTHR1 ag	RGS4 inhibitor	BRCA1 expr up	D3 ag
COc1ccc(N2CCN(C(c3ccccc3OC)c3nnnn3C3CCCC3)CC2)cc1 (stereo not given)	36	0%	i	-16%	-36%	6
CC1CCCCC1NC(=O)c1c(O)nc2ccccn2c1=O (stereo not given)	-5	0%	i	8%	-35%	-1
CCCCn1nc2cc(C(=O)NCC34CC5CC(CC(C5)C3)C4)ccc2c1OCC	-79*	0%	-18%	28%	-30%	-32
N#C/C(=N\Nc1ccc([N+](=O)[O-])cc1)C(=N)N1CCOCC1	1	1%	i	-7%	?	19
NC(c1csc(NC(=O)Nc2ccccc2Cl)n1)C1CCCCC1 (stereo not given)	-28	/	7%	/	29%	58*
COc1cc(C(=O)N2CCN(C/C=C/c3ccccc3)CC2)cc(OC)c1OC	29	0%	i	1%	-13%	33*
CCCCOc1ccc(CNC(=O)c2cnc3sc(N4CCOCC4)nn3c2=O)cc1	/	/	20%	-22%	/	3
COc1cc(OC)cc(C(=O)N2CCN(Cc3ccccc3Br)CC2)c1	2	-1%	-45%	12%	10%	-9
CN(c1cccc(NC(=O)c2ccc(Cl)c(S(=O)(=O)N3CCOCC3)c2)c1)S(C)(=O)=O	60	0%	-65%	-4%	-30%	13
CCN1CCN(C(CCc2ccccc2)C(=O)NC2CCCCC2)CC1 (stereo not given)	-73*	/	-14%	/	2%	-14
O=c1[nH]c2ccccc2n1CCCN1CCCCC1	-61*	0%	0%	-9%	0%	-16
COc1cc(NC(=O)c2ccno2)cc(C(=O)Nc2cccc(C(F)(F)F)c2)c1	7	-1%	-4%	3%	-32%	15
Nc1c(Cl)cc(-c2[nH]c3cc(C(=O)NCCO)ccc3c(=O)c2O)cc1Cl	32	0%	-17%	0%	0%	35*
CC(=O)N(c1cccc(Br)c1)C1C=CS(=O)(=O)C1 (stereo not given)	-67*	-1%	i	-1%	-1%	-15
Cc1cc(-c2ccccc2)nc2[nH]n(-c3ccccc3)c(=O)c12	-68*	0%	-17%	-11%	0%[1.84 µM]	-7
O=C(CNCc1ccccc1Cl)Nc1ccc2c(c1)OCCO2	-20	?	-72%	-6%	10µM*	-18
